# Source: PubChem BioAssay (NCATS)
# Results filed as inconclusive are left out. Active and inactive are the calls of the source. The call rests on the fitted dose curve; in most records, active means well fitted curve in the direction sought with a large enough effect; inconclusive means small, poorly fitted or top-dose-only effect, or another doubt; inactive means no such curve, though single readings can be large; an effect the other way counts as inactive or inconclusive.
# Legend:
# [1] = BET inhibitor-based combinations targeting novel dependencies in MECOM-rearranged (r) AML: MV-4-11 cell line (AID 2202233); further: nearly all actives have a fitted effect of over 45% in size
# Summary of the method: (§1)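 Cells at 500/well were exposed for 48 hr to MIPE v5.0 drugs as 11-point dose curves. Viability was read by CellTiter-Glo luminescence and normalized to DMSO and empty-well controls. Activity was expressed as AUC and per-cell-line Z-AUC.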
# [2] = BET inhibitor-based combinations targeting novel dependencies in MECOM-rearranged (r) AML: HNT-34 cell line (AID 2202234); further: nearly all actives have a fitted effect of over 35% in size
# Summary of the method: as §1
# [3] = BET inhibitor-based combinations targeting novel dependencies in MECOM-rearranged (r) AML: OCI-AML3 cell line (AID 2202232); details: Potency: OCI-AML3 viability; further: nearly all actives have a fitted effect of over 35% in size
# Summary of the method: (§2)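 AML cell lines seeded at 500 cells/well, treated with 11-point dose curves for 48 h. Viability by CellTiter-Glo luminescence, normalised to DMSO and empty wells; activity expressed as AUC and per-cell-line Z-transformed AUC.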
# [4] = BET inhibitor-based combinations targeting novel dependencies in MECOM-rearranged (r) AML: AML-191 cell line (AID 2202236; further: nearly all actives have a fitted effect of over 35% in size)
# Summary of the method: as §2
# [5] = BET inhibitor-based combinations targeting novel dependencies in MECOM-rearranged (r) AML: AML-194 cell line (AID 2202237; further: nearly all actives have a fitted effect of over 40% in size)
# Summary of the method: as §2
# [6] = BET inhibitor-based combinations targeting novel dependencies in MECOM-rearranged (r) AML: UCSD-AML1 cell line (AID 2202235); further: nearly all actives have a fitted effect of over 40% in size
# Summary of the method: as §1
# Potency means the concentration at half of the fitted maximal effect.
smiles,measurement,setting,value
CO[C@H]1C[C@@H]2CC[C@@H](C)[C@@](O)(O2)C(=O)C(=O)N2CCCC[C@H]2C(=O)O[C@H]([C@H](C)C[C@@H]2CC[C@@H](OCCO)[C@H](OC)C2)CC(=O)[C@H](C)/C=C(/C)[C@@H](O)[C@@H](OC)C(=O)[C@H](C)C[C@H](C)/C=C\C=CC=C1C,Potency,[1],13.2 µM (active)
COC(=O)C1=C(C)NC(c2ncc(F)cc2F)=N[C@H]1c1ccc(F)cc1Cl,Potency,[1],18.6 µM (active)
same,Potency,[2],16.6 µM (active)
N#C/C(=C(/N)Sc1ccc(N)cc1)c1ccccc1C(F)(F)F,Potency,[3],7.42 µM (active)
same,Potency,[4],5.9 µM (active)
same,Potency,[5],16.6 µM (active)
CNC(=O)[C@H]1O[C@@H](n2cnc3c(NCc4cccc(I)c4)nc(Cl)nc32)[C@H](O)[C@@H]1O,Potency,[3],inactive
same,Potency,[6],inactive
same,Potency,[4],inactive
same,Potency,[5],inactive
Cn1ncc(NC(=O)c2nc(-c3c(F)cccc3F)sc2N)c1N1CC[C@@H](N)[C@H](F)CC1,Potency,[1],2.63 µM (active)
same,Potency,[2],2.09 µM (active)
same,Potency,[6],0.0934 µM (active)
CCN1C(=O)N2Cc3cc(OC)cc(OC)c3[C@@H](C)C=C2C12CCN(Cc1cc(C)cc(C)c1)CC2,Potency,[1],29.5 µM (active)
same,Potency,[2],23.5 µM (active)
CC1(C)O[C@@H]2C[C@H]3[C@@H]4CCC5=CC(=O)C=C[C@]5(C)[C@H]4[C@@H](O)C[C@]3(C)[C@]2(C(=O)CO)O1,Potency,[3],inactive
same,Potency,[2],inactive
same,Potency,[6],inactive
same,Potency,[4],inactive
same,Potency,[5],0.332 µM (active)
C=CCNC1=C2C[C@@H](C)C[C@H](OC)[C@H](O)[C@@H](C)/C=C(\C)[C@H](OC(N)=O)[C@@H](OC)/C=C\C=C(/C)C(=O)NC(=CC1=O)C2=O,Potency,[3],10.5 µM (active)
same,Potency,[2],11.8 µM (active)
same,Potency,[6],10.5 µM (active)
same,Potency,[4],18.6 µM (active)
same,Potency,[5],16.6 µM (active)
C[C@@]1(c2ncncc2F)NC(=O)c2cc(-c3cn[nH]c3)ccc21,Potency,[1],14.8 µM (active)
CN1CCN(c2nc(C3=C(c4c[nH]c5ccccc45)C(=O)NC3=O)c3ccccc3n2)CC1,Potency,[1],1.86 µM (active)
Clc1ccc(COC(Cn2ccnc2)c2ccc(Cl)cc2Cl)cc1 (stereo not given),Potency,[1],20.9 µM (active)
NS(=O)(=O)c1ccc(NC(=S)N2CCN(C/C=C/c3ccccc3)CC2)cc1,Potency,[3],20.9 µM (active)
same,Potency,[2],18.6 µM (active)
same,Potency,[6],inactive
same,Potency,[5],inactive
CO[C@H]1/C=C/O[C@@]2(C)Oc3c(C)c(O)c4c(O)c(c5c(c4c3C2=O)=NC2(CCN(CC(C)C)CC2)N=5)NC(=O)/C(C)=C/C=C/[C@H](C)[C@H](O)[C@@H](C)[C@@H](O)[C@@H](C)[C@H](OC(C)=O)[C@@H]1C,Potency,[3],16.6 µM (active)
same,Potency,[6],inactive
same,Potency,[4],18.6 µM (active)
Clc1ccc(CCC(Cn2ccnc2)Sc2c(Cl)cccc2Cl)cc1 (stereo not given),Potency,[3],inactive
same,Potency,[6],inactive
same,Potency,[4],inactive
same,Potency,[5],inactive
NC(=O)c1cnc2[nH]ccc2c1NC1C2CC3C[C@H]1CC(O)(C3)C2 (stereo not given in full),Potency,[1],0.209 µM (active)
same,Potency,[2],8.33 µM (active)
same,Potency,[6],0.833 µM (active)
COc1ccc(COc2ccc(Cc3cnc(N)nc3N)cc2OC)cc1,Potency,[1],inactive
Cc1ccc(-n2nc(C(C)(C)C)cc2NC(=O)NCc2cc(F)ccc2Oc2ccc3c(cnn3CCO)c2)cc1,Potency,[3],14.8 µM (active)
same,Potency,[4],18.6 µM (active)
same,Potency,[5],16.6 µM (active)
C[C@H](NC(=O)C(=O)Nc1ccccc1C(C)(C)C)C(=O)N[C@@H](CC(=O)O)C(=O)COc1c(F)c(F)cc(F)c1F,Potency,[3],10.5 µM (active)
same,Potency,[4],20.9 µM (active)
CN(C)CCCOc1ccc(-c2ccc3ncc4c(c3c2)n(C2CCOCC2)c(=O)n4C)cn1,Potency,[1],4.07 µM (active)
same,Potency,[2],2.57 µM (active)
Cc1ccc(Nc2nnc(Cc3ccncc3)c3ccccc23)cc1Br,Potency,[1],16.6 µM (active)
same,Potency,[2],20.9 µM (active)
same,Potency,[6],inactive
CC(C)n1cnc2c(NCCCCCCNC(=O)OC(C)(C)C)nc(NCCO)nc21,Potency,[1],16.6 µM (active)
COC(=O)N[C@H](C(=O)N1CCC[C@H]1c1ncc(-c2ccc(-c3ccc(-c4cnc([C@@H]5CCCN5C(=O)[C@@H](NC(=O)OC)C(C)C)[nH]4)cc3)cc2)[nH]1)C(C)C,Potency,[3],inactive
same,Potency,[6],inactive
CCNc1cc(NC2CCC(O)CC2)nc(Nc2ccc3c(ccn3Cc3ccccc3)c2)n1 (stereo not given),Potency,[3],inactive
same,Potency,[4],inactive
CN(C)Cc1cccc(N=C(c2ccccc2)c2c(O)[nH]c3cc(C(=O)N(C)C)ccc23)c1,Potency,[1],6.61 µM (active)
C=C[C@@H]1CN2CCC1C[C@H]2[C@H](O)c1ccnc2ccc(OC)cc12 (stereo not given in full),Potency,[3],20.9 µM (active)
same,Potency,[6],inactive
same,Potency,[4],inactive
same,Potency,[5],inactive
O=C(NCc1ccncc1)C12C[C@H]3C[C@@H](C1)CC(c1ccc(Cl)cc1)(C3)C2,Potency,[3],20.9 µM (active)
same,Potency,[6],inactive
Cc1cccc(/C=N/Nc2cc(N3CCOCC3)nc(OCCc3ccccn3)n2)c1,Potency,[1],7.42 µM (active)
CO[C@H]1/C=C/O[C@@]2(C)Oc3c(C)c(O)c4c(O)c(c(/C=N\N5CCN(C6CCCC6)CC5)c(O)c4c3C2=O)NC(=O)/C(C)=C\C=C\[C@H](C)[C@H](O)[C@@H](C)[C@@H](O)[C@@H](C)[C@H](OC(C)=O)[C@@H]1C,Potency,[1],23.5 µM (active)
COc1cc(NCc2ccc3nc(N)nc(N)c3c2C)cc(OC)c1OC,Potency,[1],5.9 µM (active)
CC[C@H](NC(=O)[C@H](C)NC)C(=O)N1C[C@@H](O)C[C@H]1Cc1c(-c2[nH]c3cc(F)ccc3c2C[C@@H]2C[C@H](O)CN2C(=O)[C@H](CC)NC(=O)[C@H](C)NC)[nH]c2cc(F)ccc12,Potency,[3],inactive
same,Potency,[6],0.332 µM (active)
same,Potency,[4],0.742 µM (active)
same,Potency,[5],1.18 µM (active)
C=CC(=O)N1CC/C(=C\c2ccc(F)c([N+](=O)[O-])c2)C(=O)/C(=C/c2ccc(F)c([N+](=O)[O-])c2)C1,Potency,[1],0.059 µM (active)
same,Potency,[2],0.186 µM (active)
same,Potency,[6],0.166 µM (active)
same,Potency,[4],0.209 µM (active)
same,Potency,[5],0.372 µM (active)
CNC(=O)[C@@H](NC(=O)[C@H](CC(C)C)[C@H](O)C(=O)NO)C(C)(C)C,Potency,[1],16.6 µM (active)
same,Potency,[2],14.8 µM (active)
same,Potency,[6],inactive
same,Potency,[4],20.9 µM (active)
C[C@H]1CNC(=O)c2cnn3ccc(nc23)N[C@H](C)c2cc(F)ccc2O1,Potency,[1],1.32 µM (active)
same,Potency,[2],0.833 µM (active)
same,Potency,[6],0.833 µM (active)
CONC(=O)Nc1ccc(-c2sc3c(c2CN(C)C)c(=O)n(-c2ccc(OC)nn2)c(=O)n3Cc2c(F)cccc2F)cc1,Potency,[1],inactive
same,Potency,[2],inactive
same,Potency,[6],inactive
same,Potency,[5],inactive
C[C@@H]1CC[C@@]2(OC1)OC1CC3C4CC=C5CC(O)CCC5(C)C4CCC3(C)C1[C@@H]2C (stereo not given in full),Potency,[1],inactive
same,Potency,[6],inactive
O=C(/C=C/c1ccc(Cl)cc1)N1CCC2(CC1)CN(Cc1ccc(Cl)c(Cl)c1)C(=O)O2,Potency,[1],20.9 µM (active)
same,Potency,[2],26.3 µM (active)
same,Potency,[5],inactive
[2H]c1nc(C)nc([2H])c1-c1cc(NC[C@@H](C)c2cccc3c(C(=O)NC)ccnc23)ncn1,Potency,[1],inactive
same,outcome,[2],inactive
same,Potency,[6],inactive
Clc1ccc(C(Cn2ccnc2)OCc2ccsc2Cl)c(Cl)c1 (stereo not given),Potency,[1],23.5 µM (active)
same,Potency,[2],18.6 µM (active)
same,Potency,[4],23.5 µM (active)
same,Potency,[5],23.5 µM (active)
Cc1ccc(-c2ccc(C)cn2)nc1,Potency,[1],inactive
same,Potency,[6],inactive
CCC1CCCCN1C(=O)n1ncc(C(O)(c2ccccc2)c2ccccc2)n1 (stereo not given),Potency,[1],14.8 µM (active)
same,Potency,[6],20.9 µM (active)
same,Potency,[4],14.8 µM (active)
Cc1ccc(-c2nc(N)nc3c2nnn3Cc2cccc(CO[C@H]3CCOC3)n2)o1,Potency,[1],inactive
same,Potency,[2],inactive
same,Potency,[6],inactive
same,Potency,[5],inactive
COc1ccc(C2=N[C@H](c3ccc(Cl)cc3)[C@H](c3ccc(Cl)cc3)N2C(=O)N2CCNC(=O)C2)c(OC(C)C)c1,Potency,[1],23.5 µM (active)
same,Potency,[2],23.5 µM (active)
same,Potency,[6],inactive
same,Potency,[4],26.3 µM (active)
CCN(CC)C(=S)SSC(=S)N(CC)CC,Potency,[1],0.263 µM (active)
same,Potency,[2],0.332 µM (active)
same,Potency,[4],0.296 µM (active)
same,Potency,[5],0.296 µM (active)
COc1cc(OCc2cccc(-c3ccccc3)c2C)cc(OC)c1CN1CCCC[C@H]1C(=O)O,Potency,[1],20.9 µM (active)
same,Potency,[6],inactive
O=c1oc2c(C3OCCCO3)c(O)ccc2c2c1CNCC2,Potency,[1],inactive
same,Potency,[2],inactive
same,Potency,[6],inactive
same,Potency,[4],18.6 µM (active)
same,Potency,[5],inactive
CN[C@@H]1[C@@H](O)[C@@H](O[C@@H]2[C@@H](O)[C@H](O[C@H]3O[C@H](CN)[C@@H](O)[C@H](O)[C@H]3O)[C@@H](N)C[C@H]2NC(=O)C(O)CN)OC[C@]1(C)O (stereo not given in full),Potency,[1],inactive
same,Potency,[2],inactive
same,Potency,[4],inactive
Clc1cc(Cl)cc(CNc2ncncc2-c2ccc3c(c2)OCO3)c1,Potency,[1],23.5 µM (active)
same,Potency,[6],inactive
same,Potency,[5],26.3 µM (active)
COc1ccc(C(=O)N2CCN(C(=O)/C=C/c3ccc(Br)cc3)CC2)cc1,Potency,[1],11.8 µM (active)
same,Potency,[6],inactive
same,Potency,[4],inactive
same,Potency,[5],inactive
c1ccc(-c2cc(CCC3CCNCC3)c3ccccc3n2)cc1,Potency,[1],20.9 µM (active)
same,Potency,[2],20.9 µM (active)
same,Potency,[6],26.3 µM (active)
same,Potency,[4],20.9 µM (active)
same,Potency,[5],26.3 µM (active)
COc1ccc(CC2c3cc(OC)c(OC)cc3CC[N+]2(C)CCC(=O)OCCCCCOC(=O)CC[N+]2(C)CCc3cc(OC)c(OC)cc3C2Cc2ccc(OC)c(OC)c2)cc1OC (stereo not given),Potency,[1],18.6 µM (active)
same,Potency,[6],inactive
same,Potency,[5],inactive
Cc1c(-c2ccc(-c3ccccc3F)cc2)nc2ccc(F)cc2c1C(=O)O,Potency,[1],0.209 µM (active)
same,Potency,[2],inactive
same,Potency,[6],0.742 µM (active)
same,Potency,[5],0.662 µM (active)
CC1=C2C[C@H]3[C@@H](CC[C@@H]4C[C@H](NS(C)(=O)=O)CC[C@@]43C)[C@@H]2CC[C@@]2(C1)O[C@@H]1C[C@H](C)CN[C@H]1[C@H]2C,Potency,[1],16.6 µM (active)
same,Potency,[2],16.6 µM (active)
same,Potency,[4],20.9 µM (active)
same,Potency,[5],23.5 µM (active)
C[C@@H](O)[C@@H](C)Oc1nc(Nc2ccc(S(=N)(=O)C3CC3)cc2)ncc1C(F)(F)F (stereo not given in full),Potency,[1],14.8 µM (active)
same,Potency,[2],16.6 µM (active)
same,Potency,[6],20.9 µM (active)
same,Potency,[4],18.6 µM (active)
same,Potency,[5],16.6 µM (active)
